Measurements published in PubChem BioAssay AID686979 (National Center for Advancing Translational Sciences (NCATS), 2013).
About 50,000 (12%) of roughly 420,000 compounds were called active. Inconclusive results (about 26%) are left out. The sample as a whole holds a higher share of actives than the screen did. Unmarked numbers belong to inactive results. The call rests on the fitted dose curve; in most records, active means well fitted inhibition curve with a large enough effect; inconclusive means small, poorly fitted or top-dose-only effect; inactive means flat fitted curve, though single readings scatter.

Experiment: qHTS for Inhibitors of human tyrosyl-DNA phosphodiesterase 1 (TDP1): qHTS in cells in presence of CPT; further: nearly all actives have a fitted effect of over 55% in size
Conditions: chicken DT40 Tdp1-/-;hTDP1 cells + 20 nM CPT, ATP luminescence, 48 h; series mostly up to 46.2 µM; activity change, negative = growth inhibition: at the top concentration
Summary of the method: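 Chicken DT40 Tdp1-/- cells stably complemented with human TDP1 were seeded at 400 cells/well in medium containing 20 nM camptothecin, exposed to pin-transferred compounds, and grown at 37 °C for at least 48 hr. Viability was read as ATP luminescence.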
On the % scale 0 is the no-effect control and ±100 the full control effect; potency means the concentration at half of the fitted maximal effect.

SMILES	activity change, negative = growth inhibition	Potency
CC(C)Oc1ccc(Oc2ccc(C(F)(F)F)cn2)cc1	-7.36%	–
Cc1cccc(-c2ncc(CN3CCC(CO)(CCCc4ccccc4)CC3)cn2)c1	–	23.1 µM (active)
CCc1noc(C)c1C(=O)N1CCN(S(=O)(=O)c2cccc(C(F)(F)F)c2)CC1	0.576%	–
CCOc1ccc(C(=O)c2cn(Cc3ccc(F)cc3)c3ccc(F)cc3c2=O)cc1	–	18.4 µM (active)
CCSc1nc2sc3c(c2c(=O)[nH]1)CC(C)(C)OC3	-6.76%	–
CC(=O)Nc1ccc(NC(=O)CC2CCCC2)cc1	0.0692%	–
COC(=O)C(C)n1cnc2c(nnn2-c2ccc(F)cc2)c1=O (stereo not given)	-5.18%	–
Cc1cccc(N2C(=O)N3[C@H](c4ccc(F)cc4)[C@@H]4C(=O)N(C5CCCCC5)C(=O)[C@@H]4[C@]3(Cc3ccccc3)C2=O)c1	-2.11%	–
Cc1cccc(C)c1NC(=O)N1CC(C)OC(C)C1 (stereo not given)	-2.12%	–
O=c1[nH]c(-c2ccccc2)c(-c2ccccc2)[nH]1	-8.71%	–
OC(COc1ccccc1)Cn1cc(Br)cn1 (stereo not given)	5.11%	–
CC(C)(C)c1ccc(C(=O)NNC(=O)Cc2ccccc2)cc1	-27.1%	–
CC(C)C[C@H](NC(=O)Nc1cccc(C(F)(F)F)c1)C(=O)O	1.51%	–
Cc1ccc(NC(=O)CSc2nnc(CNC(=O)c3ccccc3F)o2)cc1Cl	-18%	–
CCn1cc(C(=O)N(C)Cc2ccccc2)c(=O)c2cc(S(=O)(=O)N3CCCCCC3)ccc21	2.57%	–
CCOc1ccc(-n2cnnn2)cc1S(=O)(=O)N1CCC(C)CC1C (stereo not given)	-5.89%	–
O=C(COC(=O)c1ccc(F)cc1)Nc1ccc2c(c1)OCO2	-13.4%	–
O=C(Nc1nnc(-c2ccc(F)cc2)s1)c1c(F)cccc1Cl	-17.1%	–
S=C(NCCc1ccccc1)N1CCn2cccc2C1c1ccncc1 (stereo not given)	–	18.4 µM (active)
Cc1cc2cc3c(N)[nH]nc3nc2cc1C	1.04%	–
O=C(CN1C(=O)NC(Cc2c[nH]c3ccccc23)C1=O)Nc1ccccc1C(F)(F)F (stereo not given)	-16.4%	–
COc1ccccc1C(=O)NNC(=O)CCN1C(=O)/C(=C\c2ccccc2)SC1=S	1.22%	–
CNC(=O)N1c2ccccc2C=Cc2ccccc21	-13.4%	–
CCOCCCNC(=O)C(NC(=O)CNC(=O)c1ccccc1)c1ccc(C)cc1 (stereo not given)	-2.56%	–
COC(=O)c1ccc(OC)c(Cn2c(=O)n(Cc3ccccc3)c(=O)c3c2c2cc(OC)ccc2n3C)c1	-27.3%	–

SMILES	activity change, negative = growth inhibition	Potency
COc1ccc(-c2cc(C(F)(F)F)n3nc(-c4ccccc4)cc3n2)cc1OC	–	10.3 µM (active)
CCCn1c(N)c(C(=O)CSc2nnc3n2CCCCC3)c(=O)[nH]c1=O	-2.04%	–
Cc1cc(NCc2ccco2)n2c(nc3ccccc32)c1C#N	-21.1%	–
CC(=O)C(C)n1cnc2scc(-c3ccc(C)cc3)c2c1=O (stereo not given)	-13.8%	–
O=C(Nc1ccccc1N1CCCCC1)c1ccc2nccnc2c1	–	20.6 µM (active)
CCCCCn1c(SCCC(C)C)nc2c1c(=O)[nH]c(=O)n2C	-24.4%	–
Cc1cccn2cc(-c3cccc(S(=O)(=O)N4CCCCC4)c3)nc12	-24%	–
O=C(NCCCN1CCOCC1)c1ccccc1NS(=O)(=O)c1ccc(F)cc1	18.5%	–
Cc1ccc(S(=O)(=O)Nc2ccccc2CNc2c(C)n(C)n(-c3ccccc3)c2=O)cc1	0.158%	–
CN1CCN(Cc2nc3cc(NC(=O)COc4ccc([N+](=O)[O-])cc4)ccc3n2C)CC1	-0.469%	–
COc1ccc(C)cc1S(=O)(=O)Nc1cc2c3c(c1)CCC(=O)N3CCC2	-11.1%	–
CCN(CC)c1nc(-c2ccccc2)cc(C(F)(F)F)c1C#N	-4.95%	–
COc1ccc(CNCCCNCc2ccc(OC)c(OC)c2)cc1OC	-9.22%	–
CCOC(=O)c1sc(NC(=O)C2CSC3(C)CCC(=O)N23)nc1C (stereo not given)	6.57%	–
Cc1ccc(CSCC(=O)N(C)CC(=O)Nc2ccc(C)cc2)cc1	-19.8%	–
Clc1ccc2nc(CSc3ccccc3)cn2c1	-4.31%	–
CCC1(C2CCN(C(=O)c3cccc(F)c3F)CC2)NC(=O)N(CCc2scnc2C)C1=O (stereo not given)	9.29%	–
CCCN(CCC)S(=O)(=O)c1ccc(C(=O)Nc2sc3c(c2C(=O)OC)CCN(CC)C3)cc1	–	16.4 µM (active)
Cc1ccc(C(=O)NCC(c2cccs2)N(C)C)cc1S(=O)(=O)N1CCOCC1 (stereo not given)	-21.4%	–
CC(C)COc1ccc(C(=O)OCC(=O)NCCC2=CCCCC2)cc1	-14.1%	–
CC(NC(=O)c1ccco1)C(=O)Nc1nc(-c2ccccn2)cs1 (stereo not given)	–	5.8 µM (active)
CCOc1cc(C(=O)Nc2ccc(S(=O)(=O)Nc3cnc4ccccc4n3)cc2)cc(OCC)c1OCC	-5.96%	–
CC(C)OC(=O)c1ccc(NCc2cc(O)ccc2O)cc1Cl	–	2.91 µM (active)
CCNc1nc(Oc2ccc(C(=O)OC)cc2)nc(N2CCOCC2)n1	-2.75%	–
CCO[C@H]1OC(C(=O)NCc2ccccc2)=C[C@@H](c2coc3ccccc3c2=O)[C@@H]1CCCO	–	23.1 µM (active)

SMILES	activity change, negative = growth inhibition	Potency
CC(C)(C)C1CCC(NC(=O)c2cnn3c2NC(=C2CC2)C=C3C(F)F)CC1 (stereo not given)	–	10 µM (active)
COc1ccc(N2CCN(C(=S)Nc3ccc(S(N)(=O)=O)cc3)CC2)cc1	-27.4%	–
COCCNC(=O)C(c1ccc(C)o1)N(Cc1cccs1)C(=O)c1snc(C(N)=O)c1N (stereo not given)	-20.2%	–
CC1(OC(=O)CCc2ccccc2)C(=O)C=C2C=C(c3ccc(C#N)cc3)N(CCc3ccccn3)C=C2C1=O (stereo not given)	-22.9%	–
CCCNC(=O)c1ccc2c(c1)ncn2-c1ccc(C)cc1C	–	16.4 µM (active)
CC(=O)NCCC(=O)Nc1cc(S(=O)(=O)N2CCCCC2)ccc1Oc1cccc(C)c1	-10.8%	–
COC(=O)c1scc(-c2ccc(C)cc2)c1S(=O)(=O)Nc1cc(Cl)c(OC)cc1OC	–	13 µM (active)
Cc1cc(C)nc(NS(=O)(=O)c2ccc(NC(=O)c3cc(=O)c4ccc(C)c(C)c4o3)cc2)n1	-16.9%	–
CC(C)NC(=S)NN=C1CCCCCCCCCCC1	–	13 µM (active)
CCOc1ccc(CN2CCNC(=O)C2CC(=O)NCCCC2CCCC2)cc1 (stereo not given)	–	16.4 µM (active)
O=C(Nc1ccc(F)cc1)c1cccnc1N1CCOCC1	-2.24%	–
COc1ccccc1CNS(=O)(=O)CC12CCC(CC1=O)C2(C)C (stereo not given)	-2.24%	–
Cc1cc(C)cc(NC(=O)NCc2ccccn2)c1	0.685%	–
O=C(OCC(=O)N1CCc2ccccc21)C1CCCN1S(=O)(=O)c1ccc(Cl)cc1 (stereo not given)	-18.7%	–
Cc1ccc(C)c(-n2c(SCC(=O)O)nc3sc4c(c3c2=O)CCCC4)c1	–	inactive
COc1ccc(-n2c(C)cc(C(=O)CN3C(=O)NC4(CCc5ccccc54)C3=O)c2C)cc1 (stereo not given)	–	14.6 µM (active)
CCCSc1ncc(Cl)c(C(=O)Nc2c(C(=O)Nc3ccccc3)oc3ccccc23)n1	-28.7%	–
Cc1nc(Cl)cc(N/N=C/c2ccccc2)n1	-13%	–
Cc1ccc(OCCCC(=O)Nc2ccc(N3CCOCC3)cc2)cc1	-17.8%	–
COc1ccc(O)c(/C=N/N=C/c2cccc([N+](=O)[O-])c2)c1	-19.7%	–
O=C1c2ccccc2C(=O)N1CCOc1ccc(F)cc1	12.8%	–
COc1ccccc1C1CN(CCNC(=O)C2=CCCC2)Cc2ccccc2O1 (stereo not given)	-9.51% [at 9.04 µM]	–
COc1ccc(-c2nc3cnccn3c2NC(C)(C)CC(C)(C)C)cc1O	–	20.6 µM (active)
O=C(Nc1cccc(S(=O)(=O)N2CCCCC2)c1)c1ccc2c(c1)OCO2	–	25.9 µM (active)
CCOc1ccc(-c2cc3c(=O)n(CC(=O)NCc4ccc(OC)cc4)ccn3n2)cc1	-8.52%	–

SMILES	activity change, negative = growth inhibition	Potency
COc1cccc(CNC(=O)CCC2CCCN(C(=O)c3cc(C)[nH]n3)C2)c1 (stereo not given)	-15.1%	–
CCOc1ccc(N=C2NC(=O)S/C2=C\c2ccc(O)cc2)cc1	-8.1%	–
COc1cccc(NC(=O)Cn2c(=O)cc(C)c3c(C)nn(-c4cccc(F)c4)c32)c1	-23.6%	–
CCOC(=O)C1CCN(C(c2cc3cc(C)cc(C)c3[nH]c2=O)c2nnnn2C2CCCCC2)CC1 (stereo not given)	-25.1%	–
CCOC(=O)C1CCN(C(=O)Nc2ccc(C)c(Cl)c2)CC1	-1.03%	–
O=C(NCCCO)C(=O)Nc1c2c(nn1-c1ccc(F)cc1)CSC2	-6.22%	–
Cc1ccccc1CN1CCC(CNC(=O)c2cc3ccc4cccnc4c3[nH]2)CC1	–	16.4 µM (active)
O=S(=O)(NCc1ccccc1)c1ccc(S(=O)(=O)N2CCCC2)cc1	-21.9%	–
CCOC(=O)c1c(NC(=O)/C=C/c2ccco2)sc(C)c1C	-41.2%	–
COc1cccc(CNS(=O)(=O)c2csc(C(N)=O)c2)c1	-15.7%	–
CCc1nc2cc(C(=O)NCC3CCS(=O)(=O)C3)cc(NC(=O)c3ccccc3OC)c2n1C (stereo not given)	6.63% [at 9.04 µM]	–
COc1ccc2[nH]c3c(c2c1)CCN1C(=O)C(CC(=O)NCCCN(C)C)C[C@H](C(=O)N2CCOCC2)[C@@]31CCC1CCCC1 (stereo not given in full)	-11.2%	–
O=C(c1cc2ccccc2o1)N1CCN(c2cccc(C(F)(F)F)c2)CC1	1.06%	–
COc1ccc(NC(=O)COC(=O)c2ccc(NS(=O)(=O)/C=C/c3ccccc3)cc2)cc1	15.2%	–
O=C(OCC(=O)N1CCc2ccccc21)c1ccc([N+](=O)[O-])cc1	–	20.6 µM (active)
O=C(Nc1ccc(Cl)cc1)Nc1ccc(Oc2cccnc2)nc1	–	18.4 µM (active)
CCOc1ccc(S(=O)(=O)NCCC(=O)NCC(C)(C)N2CCOCC2)cc1	–	inactive
CC(=O)C[C@H](O)CC(=O)[C@@H]1OC(=O)[C@@H](C)C/C=C\Cc2ccccc21	1.45%	–
COc1ccc(C2C3=C(CCCC3=O)N(CC(=O)O)C3=C2C(=O)CCC3)cc1	-4.55%	–
Cc1cccc(S(=O)(=O)c2cn(Cc3ccccc3)c3cc(N4CCOCC4)c(F)cc3c2=O)c1	–	6.51 µM (active)
CC(=O)c1ccc(S(=O)(=O)NC2CC(=O)N(c3ccc4c(c3)OCCO4)C2)cc1 (stereo not given)	-2.96%	–
COc1cc(C(=O)NC2CCN(C)CC2)ccc1Nc1ncc2c(n1)N(C1CCC(O)CC1)CCC(=O)N2C (stereo not given)	–	16.4 µM (active)
O=C(NCc1ccncc1)C1CCN(C(=O)c2cccc(Cl)c2)CC1	3.42%	–
CCOc1cc(/C=C(\C#N)C(=O)Nc2ccccc2C)ccc1OCc1cc(=O)n2nc(CC)sc2n1	-12.1%	–
CC[C@@]12C(=O)N(c3ccccc3)C(=O)N1[C@H](c1ccc(Br)cc1)[C@@H]1C(=O)N(C(C)(C)C)C(=O)[C@@H]12	–	16.4 µM (active)
